Tau fluor cs = counter-screen for tau fibril formation inhibitors | tau K18 P301L Alexa594 fluorescence, heparin fibrillization | Potency, µM (highest dose often 57.7 µM) | hit rate 0.93% among 280,000 | AID 1463; also: nearly all actives have a fitted effect of over 55% in size
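Human K18 P301L tau (15 uM unlabeled plus 0.24 uM Alexa 594-labeled, final) in 100 mM sodium acetate pH 7 was mixed with compound and 20 uM heparin and incubated 6 hr at 37 C.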
Coupling enz = coupling enzyme interference in Giardia aldolase counter-screen. hit rate 0.67% among 290,000. coupling enzyme system counterscreen, AmpLite Red fluorescence. activity change, negative = inhibition, % at 58.2 µM, hits read low; in the data active = activity change below about -30%
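Compounds tested against the coupling enzymes alone at 57.5 uM final; readout was AmpLite Red fluorescence (525/598 nm) after 20 min at RT.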
G9a block = G9a (human) methyltransferase inhibition; G9a H3K9 monomethylation, AlphaScreen, 2 h; Potency, µM (highest dose often 102 µM), usual class: inhibitors; hit rate 8.8% among 350,000; AID 504332; also: nearly all actives have a fitted effect of over 75% in size
Target sequence (Q96KQ7 913-1193 limits assumed): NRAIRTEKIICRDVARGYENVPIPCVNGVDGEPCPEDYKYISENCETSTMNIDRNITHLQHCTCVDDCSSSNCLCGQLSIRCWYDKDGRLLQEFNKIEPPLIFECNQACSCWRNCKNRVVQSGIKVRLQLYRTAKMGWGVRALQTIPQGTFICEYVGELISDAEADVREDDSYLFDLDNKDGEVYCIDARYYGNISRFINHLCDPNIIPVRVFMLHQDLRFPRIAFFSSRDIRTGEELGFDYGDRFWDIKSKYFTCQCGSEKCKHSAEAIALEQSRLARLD
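Step 1: enzyme (final 20 nM) with compound, 15 min RT. Step 2: substrate peptide 500 nM and SAM 20 uM, 2 h RT. Step 3: anti-H3K9me1 antibody and AlphaScreen beads, 10 min, then plate read.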
Tau fibril ThT = blocks human tau fibril formation measured by thioflavin T | P10636 | AID 1460 | Potency, µM (top dose mostly 57.4 µM), hits mostly inhibitors | hit rate 2.1% among 270,000 | recombinant tau K18 P301L, heparin-induced fibrillization, ThT fluorescence; also: nearly all actives have a fitted effect of over 55% in size
Target sequence (P10636 561-689 P618L limits assumed): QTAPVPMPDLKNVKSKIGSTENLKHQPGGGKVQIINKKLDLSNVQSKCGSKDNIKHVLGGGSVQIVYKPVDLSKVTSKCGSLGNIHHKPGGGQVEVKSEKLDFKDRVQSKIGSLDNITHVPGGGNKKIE
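Recombinant human tau K18 fragment […] carrying P301L, 15 uM unlabeled plus 0.24 uM Alexa 594-labeled, was fibrillized with 20 uM heparin in 100 mM sodium acetate pH 7 for 6 hr at 37 C; 30 uM ThT fluorescence read after 1 hr.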
Sfp inh = inhibitors of Bacillus subtilis Sfp phosphopantetheinyl transferase | Biochemical Sfp PPTase activity, qHTS | Potency, µM, hits mostly inhibitors | hit rate 3.5% among 310,000 | AID 1490;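 also: the enzyme is Sfp with the accession as filed and its product quenches rhodamine fluorescence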
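Fluorescence-quenching assay: 15 nM Sfp-PPTase preincubated 15 min at room temperature with compound, then 5 uM rhodamine-CoA and 12.5 uM BHQ-2-labelled YbbR peptide added. Fluorescence (ex 525/em 598 nm) read at start and after 30 min; difference gives rate.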
Tau FP inhib = tau fibrillization inhibition (FP); P10636; K18 P301L tau heparin fibrillization, Alexa594 FP, 6 h; Potency, µM (titrated, usually from 57.7 µM), usual class: inhibitors; hit rate 0.39% among 280,000; AID 1468; also: nearly all actives have a fitted effect of over 55% in size
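Heparin (20 uM) drove fibril formation of recombinant tau K18 P301L, 15 uM unlabeled with 0.24 uM Alexa 594 label, for 6 hr at 37 C in 100 mM sodium acetate pH 7. Fluorescence polarization (555/632 nm) read 1 hr after 30 uM ThT.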
Large screens that a line does not name were inactive; [ ] = dose if it differs, or a comment. An excerpt weighted towards active compounds, which were near 11% of everything screened. Unless noted, calls follow the shape of the dose curve; as a rule, active = well fitted curve in the direction sought with a large enough effect; inconclusive = small, poorly fitted or top-dose-only effect, or another doubt; inactive = no such curve, though single readings can be large; an effect the other way counts as inactive or inconclusive.

COc1ccc(C(=O)n2nnc3ccccc32)cc1OC	G9a block 44.7µM
O=C(Cn1c(=O)[nH]c2ccccc2c1=O)N1CCN(Cc2ccc3c(c2)OCO3)CC1	none (no result: Tau fluor cs, Tau fibril ThT, Tau FP inhib)
Cc1cc(/C=C2\SC(=S)N(C)C2=O)c(C)n1-c1cccc(O)c1	Tau fluor cs 10µM[quencher], Tau fibril ThT 7.9µM, Sfp inh inconclusive
CCOc1ccc(NC(=O)[C@H]2O[C@@H]3OC(C)(C)O[C@@H]3[C@H]3OC(C)(C)O[C@H]32)cc1	none (no result: Coupling enz, Sfp inh)
COc1ccccc1C(=O)NC(CCSC)C(=O)NCCCn1nc(C)cc1C (centres undefined)	none (no result: Tau fluor cs, Coupling enz, Tau fibril ThT, Sfp inh, Tau FP inhib)
C#CCOCCOCCOCCNc1nc(N2CCN(C(=O)[C@H]([C@@H](C)CC)n3cc(CCCN=C(N)N)nn3)CC2)nc(N2CCN(C(=O)[C@H](Cc3ccc(O)cc3)n3cc(CCO)nn3)CC2)n1	G9a block 45µM
NC(=O)C1(N2CCCCC2)CCN(C(=O)Nc2ccccc2C(F)(F)F)CC1	Coupling enz -35, Sfp inh inconclusive
COc1ccc(/C=C/C(=O)NC(=S)NNC(=O)c2cccnc2)cc1	G9a block inconclusive, Tau fibril ThT inconclusive
COc1cc([N+](=O)[O-])cc(/C=N/NC(=O)C(C)Nc2cccc3ccccc23)c1O (centres undefined)	G9a block 45µM
CCc1ccc(/C=C2/SC(N3CCOCC3)=NC2=O)cc1	none (no result: G9a block)
CC(C)CCNC(=O)c1ccc2c(SCC(=O)O)c3c(nc2c1)CCCC3	G9a block inconclusive, Tau fibril ThT inconclusive
O=C(O)c1csc(-c2ccc(Cl)cc2)n1	G9a block 56.2µM
O=C1C=C(N2CCOCC2)c2ccccc2C1=O	Coupling enz -66, G9a block inconclusive (no result: Tau fluor cs, Tau fibril ThT, Tau FP inhib)
COc1cc2c(cc1OC)CN(c1nc(CN3CCCC3)nc3sc(C)c(C)c13)CC2	G9a block 35.5µM, Sfp inh inconclusive
COc1ccc(C)cc1-n1nnnc1SCC(=O)Nc1cc(C)on1	none
Cc1cc(=O)oc(C)c1C(=O)NCCNC(=O)c1c(C)cc(=O)oc1C	none
CCn1cnc2cc(NCc3cccs3)ccc21	G9a block 44.7µM
CCN1CCCc2cc(CN(CCN3CCOCC3)C(=S)Nc3ccc(OC)c(Cl)c3)ccc21	G9a block 50µM
CCCCC1=CC2=CC(=O)C(C)(OC(=O)c3cccs3)C(=O)C2=CO1 (centres undefined)	none (no result: G9a block)
Cc1ccc(C)c(NC(=O)CN(C)S(=O)(=O)c2cccc3nsnc23)c1	none (no result: Coupling enz, Sfp inh)
CCOc1ccc(C(=O)COC(C)=O)cc1	none
COc1ccc(C2=C(O)C(C)N(c3ccccc3)C2=N)cc1OC (centres undefined)	none
Cc1sc2nc(CN3CCOCC3)nc(N3CCC(C(N)=O)CC3)c2c1C	none
Cc1cc(C)c(C#N)c(SCC(=O)N2CCN(Cc3ccccc3)CC2)n1	G9a block inconclusive
Cc1cc(Br)ccc1NC(=O)CCS(=O)(=O)c1cccc2nsnc12	G9a block inconclusive (no result: Coupling enz, Sfp inh)
COc1cc(/C=N/NS(=O)(=O)c2ccc(C)cc2)ccc1OCc1cccc(C(=O)O)c1	none
c1ccc(CN(Cc2ccco2)C(c2ccncc2)c2nnnn2C2CCCC2)cc1 (centres undefined)	G9a block 20µM, Tau fibril ThT inconclusive, Tau FP inhib inconclusive
O=[N+]([O-])c1cc(C(F)(F)F)cc([N+](=O)[O-])c1NN=C1CCCCC1	Tau fluor cs inconclusive, G9a block 10µM, Tau fibril ThT 13µM, Sfp inh inconclusive, Tau FP inhib inconclusive
O=C(N/N=C/c1cccnc1)c1ccccc1OCc1cccc(Br)c1	none
C/C(=N\NC1=NCCN1)c1ccc(N)c([N+](=O)[O-])c1	Tau fibril ThT 20µM (no result: G9a block)
O=C(COc1ccccc1)NCc1ccc2c(c1)CCN2C(=O)c1ccc(Cl)cc1	none (no result: Coupling enz, Sfp inh)
CCN(CC)S(=O)(=O)c1ccc(NC(=O)C2CCCN(C(=O)c3ccc(Cl)cc3)C2)cc1 (centres undefined)	none
O=[N+]([O-])c1ccc(CNc2cccc(F)c2)s1	G9a block 50µM (no result: Tau fluor cs, Tau fibril ThT, Tau FP inhib)
COC1=C/C(=C/c2c(O)c(C#N)c3ccccn23)C=CC1=O	G9a block inconclusive, Tau fibril ThT 14µM, Sfp inh inconclusive
COCCNC(=O)C(=O)NNC(=O)COc1ccc(OC)cc1	G9a block 25µM
COc1cccc(NC(=O)CN(C)C(=O)c2cc(-c3ccco3)nc3ccccc23)c1	G9a block 50µM (no result: Tau fluor cs, Coupling enz, Tau fibril ThT, Sfp inh, Tau FP inhib)
COCCN1C(=O)C(=O)/C(=C(/O)c2ccc(S(=O)(=O)N3CCCCC3)cc2)C1c1ccc(O)c(OC)c1 (centres undefined)	G9a block 71µM (no result: Tau fluor cs, Tau fibril ThT, Tau FP inhib)
O=[N+]([O-])c1ccc(NCCCN2CCOCC2)c([N+](=O)[O-])c1	Tau fibril ThT inconclusive (no result: G9a block)
O=C(NCCCN1CCOCC1)c1ccc2c(=O)n(Cc3ccccc3)c(=S)[nH]c2c1	G9a block 50µM (no result: Tau fluor cs, Tau fibril ThT, Tau FP inhib)
CCCCCSc1nc2c(c(=O)[nH]c(=O)n2C)n1C(C)C	G9a block 40µM

Bioassay records from PubChem BioAssay.
